Test results from PubChem BioAssay AID434973 (Sanford-Burnham Center for Chemical Genomics, 2010).
Out of some 330,000 compounds screened, about 4,900 (1.5%) were called active. Many of the other results were omitted from the sample, so actives are more common in it than they were. Unmarked numbers belong to inactive results.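 The calls were made as follows: active = inhibition above about 50% at the single test dose (limit read from the data); inactive = the rest.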

target: Sentrin-specific protease 7 (Homo sapiens) (UniProt Q9BQF6); assay: SENP7 protease inhibitors, primary screen, biochemical, luminescence, uHTS (AID 434973); conditions: recombinant SENP7, Z-RLRGG-aminoluciferin luminescence, 40 min; at 5 µM; active compounds read high;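 also: plate controls were DMSO with enzyme for no effect and no enzyme buffer wells for full effect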

Row | SMILES | inhibition
1 | Cc1ccc(-c2nc(-c3ccncc3)no2)c(C)c1 | 42.5%
2 | CCOc1ccc(NC(=O)N2CC=C(n3c(=O)[nH]c4ccccc43)CC2)cc1 | 4%
3 | CN(C)NC(=O)C(NC(=O)c1ccc(N)cc1)C12CC3CC(CC(C3)C1)C2 (stereo unspecified) | -0.0401%
4 | CO[C@@H]1[C@@H](OC(N)=O)[C@@H](O)C(Oc2ccc3c(O)c(NC(=O)c4ccc(O)c(CC=C(C)C)c4)c(=O)oc3c2C)OC1(C)C (stereo partly specified) | -1.54%
5 | C/C(=N\NC(=O)c1ccccc1F)c1ccccn1 | 64.2% (active)
6 | CC(=O)c1sc(NC(=O)CCN2C(=O)C3CC=CCC3C2=O)nc1-c1ccccc1 (stereo unspecified) | 0.528%
7 | O=C(N/N=C/c1ccc(OC(=O)c2ccccc2Cl)cc1)c1ccc(O)cc1 | 4.1%
8 | O=c1c(-c2ccccc2)cnc2n1CCS2 | 4.7%
9 | COc1ccc2c(c1OC)C(=O)OC2Nc1nc(-c2ccccc2)cs1 (stereo unspecified) | 1.44%
10 | Cc1ccsc1C(=O)N/N=C/c1ccc([N+](=O)[O-])cc1 | 80.9% (active)
11 | O=C(CCC(=O)c1cccs1)Nc1nc2ccccc2s1 | 1.54%
12 | Cc1cccc(NC(=O)/C=C/c2ccc3c(c2)OCO3)n1 | 78% (active)
13 | COc1ccc(Nc2nc(-c3ccccc3)cs2)cc1 | 95.8% (active)
14 | COc1cccc(Nc2nc(N)c([N+](=O)[O-])c(NCc3ccco3)n2)c1 | 3.33%
15 | CCC1C/C(=C/c2cccs2)C(=O)/C(=C/c2cccs2)C1 (stereo unspecified) | 1.12%
16 | O=C(/C=C/c1ccco1)NC(=S)Nc1ccccc1Br | -4.36%
17 | O=C(Cn1ccc([N+](=O)[O-])n1)NCc1cccs1 | 71.3% (active)
18 | Cc1cc(C)n2nc(C(=O)Oc3ccc4c(c3)OCO4)nc2n1 | 4.97%
19 | O=C1NC(Nc2nc3ccccc3s2)(C(F)(F)F)C(=O)N1C1CCCCC1 (stereo unspecified) | 6.04%
20 | S=c1[nH]nc(-c2cc(-c3ccsc3)n[nH]2)n1-c1ccccc1 | 4.56%
21 | COc1cccc(C(=O)Nc2nnc(S(=O)(=O)N3CCOCC3)s2)c1 | -5.71%
22 | COc1ccc(C(=O)Cc2cnn(-c3ccccc3)c2)c(O)c1 | 5.94%

Row | SMILES | inhibition
23 | COc1ccc([N+](=O)[O-])cc1-c1nc2ccccc2nc1-c1ccccc1 | -0.763%
24 | COc1ccc(OC)c2[nH]c(=O)c(CCNC(=O)C(=O)c3c[nH]c4ccccc34)cc12 | 4.26%
25 | O=C(N/N=C/c1ccc2c(c1)OCO2)C(=O)N1CCCC1 | 4%
26 | COC(=O)[C@H](CC(C)C)NC(=O)N1CCCCC1C (stereo partly specified) | 1.79%
27 | O=c1c2c(nc3cc(-c4cccc(Cl)c4)[nH]n13)CCCC2 | 66.7% (active)
28 | COc1ccc(CNC(=O)CN(Cc2ccccc2Cl)C(=O)c2csnn2)cc1 | -0.595%
29 | CCCc1cc(C(=O)Nc2ccc(C(=O)OC)cc2)cs1 | -0.862%
30 | CC(C(=O)Nc1ccc(S(=O)(=O)N2CCCC2)cc1)N(C)Cc1ccc(F)cc1 (stereo unspecified) | 8.65%
31 | COc1ccc(/C(C)=N\NC(=O)c2ccc(-c3ccccc3)cc2)c(F)c1 | 3.63%
32 | Cc1cc2oc(=O)cc(CN(C)Cc3ccc(OC(F)F)cc3)c2cc1Cl | 5.95%
33 | COC(=O)c1cc(NC(=O)CN2CCN(C(C)=O)CC2)cc(C(=O)OC)c1 | 11.3%
34 | O=C(Nc1nnc(-c2ccccc2)o1)c1cccc(S(=O)(=O)N2CCOCC2)c1 | -5.26%
35 | O=C(Nc1nc(-c2cccnc2)cs1)c1ccccc1F | 28.5%
36 | CC(C)CCNC(=O)c1ccc2c(Cl)c3c(nc2c1)CCC3 | 84.1% (active)
37 | Cc1cc(N=Nc2ccc3ccccc3c2)ccc1O | 97.5% (active)
38 | CCc1noc(C)c1C(=O)Nc1nc2ccc(OC)cc2s1 | 53.6% (active)
39 | Cc1ccnc(Nc2nc3ccccc3s2)n1 | 88.5% (active)
40 | CCN(CC)S(=O)(=O)c1ccc(OC(C)C)c(N)c1 | 2.51%
41 | CCC(C)C(NC(=O)C1CCC(=O)N1C(=O)OCc1ccccc1)C(=O)NC(C(=O)N1CCCC1C(N)=O)C(C)CC (stereo unspecified) | -7.38%
42 | CCc1ccccc1OCC(=O)Nc1ccc(C)c(S(=O)(=O)N2CCCCCC2)c1 | 1.37%
43 | NC(=O)C1CCN(C(=O)c2ccc(F)c(S(=O)(=O)N3CCOCC3)c2)CC1 | 10.4%
44 | Cc1ccc2sc(NNC(=O)c3ccc4c(c3)OCCO4)nc2c1C | 2.93%

Row | SMILES | inhibition
45 | CCN(CC)CCCNC(=O)COc1ccc2oc3c(c2c1)CCCC3 | 3.16%
46 | O=C(Nc1ccc(C2CC2(Cl)Cl)cc1)c1cccc([N+](=O)[O-])c1 (stereo unspecified) | 54.2% (active)
47 | Nc1ccc(-c2nnc(-c3ccccc3)o2)cc1 | 49.9%
48 | CCCCN(CC(=O)NC(C)(C)C)C(=O)C(=O)Nc1ccc2c(c1)OCCO2 | -0.161%
49 | Cc1cccc(-c2noc(-c3ccc(F)cc3)n2)c1 | 94.2% (active)
50 | O=C(NCCC(=O)N1O[C@@H]2C=C[C@H]1C2)OCC1c2ccccc2-c2ccccc21 | 3.86%
51 | CCOc1ccc(C(=O)NCC(=O)N2CCCCCCC2)cc1OCC | 6.97%
52 | COc1ccc(C(=O)NC2CCN(C(=O)Nc3ccc(F)cc3)CC2)cc1 | -1.37%
53 | CC(C)(C)c1ccc(NC(=O)NCc2ccco2)cc1 | 90.7% (active)
54 | CCOC(=O)c1sc(NC(=O)c2sc(C)nc2C)nc1C | 31.9%
55 | CC(=O)OCc1cc(=O)n(C)c(=O)n1C | 6.2%
56 | CCOC(=O)N1CCC(NC(=O)c2cnn3ccccc23)CC1 | -0.379%
57 | CCn1ccnc1CN(C)Cc1nc(-c2ccc3c(c2)OCO3)no1 | 3.04%
58 | CC(=O)Nc1ccccc1NC(=O)c1cc(C)cc(C)c1 | 2.28%
59 | CCc1ccc(C(=O)COC(=O)c2ccco2)cc1 | 68.9% (active)
60 | O=C(CSC(=S)N1CCOCC1)c1cc(Br)cc(Br)c1O | 1.34%
61 | Cc1ccc(-n2c(-c3ccc(Cl)cc3)n[nH]c2=S)cc1 | -0.859%
62 | CC(C)(C)SCCNC(=O)c1cccc([N+](=O)[O-])c1 | 0.866%
63 | Fc1ccccc1-c1cc2cc3c(cc2cn1)OCO3 | 77.3% (active)
64 | COc1ccccc1C1CCN(C(=S)Nc2ccc(Br)cc2)CC1 | 5.73%
65 | COc1ccc(/C=N/OCC(=O)N(Cc2ccccc2)c2ccccc2C(=O)O)cc1 | 6.96%
66 | CC1CN(c2cc(=O)n(-c3cccc(Br)c3)c(=O)[nH]2)CC(C)O1 (stereo unspecified) | 4.5%
